Source: PubChem
Cycloheximide cs = Cycloheximide Counterscreen for Small Molecule Inhibitors of Shiga Toxin; cell reporter, cycloheximide protein synthesis inhibition counterscreen; max response, %; 300,000 compounds, 12% hits; in the data active means max response mostly above about 13%, no sharp cut-off; inactive means mostly below about 14%; further: read at 38.3 µM for the half of the compounds with a filed dose; 0% is about no effect
Shiga inhibitor = A qHTS for Small Molecule Inhibitors of Shiga Toxin; 290,000 compounds, 9.2% hits; AID 2315, 2010; inhibition, % at 38.7 µM; Vero cells, Shiga toxin protein synthesis inhibition reporter; in the data active means inhibition mostly above about 28%, no sharp cut-off; inactive means mostly below about 43%; further: 0% is about no effect
SARS PLP yeast = qHTS of Yeast-based Assay for SARS-CoV PLP. S. cerevisiae expressing SARS-CoV PLpro, growth rescue. Potency, µM (doses to about 32.9 µM), for inactives: top-dose activity, positive = growth rescue, most hits filed as activators. 330,000 compounds, 0.19% hits. AID 485353, 2010; further: potency means the concentration at half of the fitted maximal effect; 0% is about no effect; nearly all actives have a fitted effect of over 55% in size
NS1 inh = qHTS Assay for Inhibitors of Influenza NS1 Protein Function; Potency, µM (titrated, usually from 46.1 µM), without a hit: at the highest dose activity, positive = more growth; 270,000 compounds, 0.4% hits; further: potency means the concentration at half of the fitted maximal effect; actives are rising curves; nearly all actives have a fitted effect of over 50% in size
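Recovery from NS1-induced slow growth read by OD600 in budding yeast switched to galactose assay medium (pH 6.0, -URA) at 1:100 dilution. Compound 23 nl per well; the matching strain lacking NS1 serves as control.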
The depositor's hits bear a star; ? = inconclusive; / = not tested or not shown; ! = a repeat was not active. A selection: hits, their analogues and other compounds. The true share with any hit is near 12%. Unless noted, the call rests on the fitted dose curve.

SMILES	Cycloheximide cs	Shiga inhibitor	SARS PLP yeast	NS1 inh
Oc1ccc(Cl)cc1C=NCCc1ccccc1	14.9*	56.8*	3.6%	7.8%
Nc1cc(Cl)ccc1C(=O)OCC(=O)N1CCCCCC1	/	/	-8.7%	/
CCOC(=O)C(CC)n1cnc2c(nnn2-c2ccc(C)cc2)c1=O (stereo not given)	21.8	30.8	-3.0%	-15.2%
c1ccc(Nc2ccccn2)nc1	11.3	-1.5	4.1%	-2.6%
CCCCN(C(=O)NC(=O)Nc1nc2ccc(OC)cc2s1)S(C)(=O)=O	53.0*	48.1*	-9.5%	-0.9%
Cc1ccc(-c2cn3cccnc3n2)cc1NC(=O)c1cccs1	16.4	11.0	-22.0%	-10.5%
O=C(CNC(=O)c1ccc2c(c1)OCO2)NCCOc1ccc(Cl)cc1	/	/	0.9%	/
N#Cc1ccccc1OCC(=O)NCCNC(=O)COc1ccccc1C#N	/	/	-4.6%	/
CC(C)c1ccccc1NC(=O)Nc1ccc(F)cc1F	9.9*	22.8	-1.4%	-34.2%
NC(=O)c1ccc(N2CCCCCC2)c([N+](=O)[O-])c1	2.7	2.9	-4.9%	/
Fc1cc(F)c(NC(=S)N2CCOCC2)c(F)c1	-1.7	18.4	-0.6%	1.6%
COc1ccc2c(=O)c(-c3ccc(OC)c(OC)c3)coc2c1	24.5*	54.4*	-0.9%	-8.7%
COc1ccccc1CN(Cc1nc2ccccc2c(=O)[nH]1)C(=O)Nc1ccc(C)cc1	19.3*	40.1	-3.2%	-20.1%
O=C1OC(Cc2ccccn2)C(O)=C1C1=NCCCN1 (stereo not given)	27.6*	80.8*	5.8%	-0.5%
O=C(Nc1cc(Br)ccc1O)c1cc(-c2cccs2)on1	21.6*	78.5*	-2.2%	-10.9%
CCOC(=O)N1CCC(=NNC(=O)Cn2ccc(C(F)(F)F)n2)CC1	-4.8	7.8	-2.9%	/
O=[N+]([O-])c1ccccc1-c1ccc(C(=S)N2CCCC2)o1	44.0*	97.3*	0.1%	/
COc1cc2c(cc1NC(=O)CSc1nc3ccccc3[nH]1)oc1ccccc12	1.6	-7.0	-19.6%	10.0%
O=C(Nc1ncc([N+](=O)[O-])s1)c1ccco1	37.5*	67.7*	-22.4%	-105.3%
C/C(=N\NC(=O)c1nn(C)cc1Br)c1cccc(NC(=O)c2ccncc2)c1	50.4*	83.6*	-4.5%	1.7%
CC(=NCCCO)c1c(O)[nH]c(=O)[nH]c1=O	4.8	-12.4	0.8%	-1.9%
Cn1ncc2c(N3CCN(c4ccccc4F)CC3)ncnc21	13.1*	6.8	5.2%	-7.4%
C=CCNC(=S)NNC(=O)c1ccccc1	0.5	-2.3	7.4%	11.6%
O=C1CC2(CCCC2)CC(=O)N1c1ccccc1	6.3	2.4	1.2%	/
O=C(CN1CCOCC1)N/N=C/c1ccc(-c2ccc(C(=O)O)cc2)o1	7.3	9.9	0.4%	7.5%
SMILES	Cycloheximide cs	Shiga inhibitor	SARS PLP yeast	NS1 inh
CC(C)COc1ccc(C(=O)OCCN2CCCCC2)cc1	10.3	37.1*	-1.9%	8.2%
COc1ccccc1NC(=O)c1cc[n+](C)cc1	-2.4	-7.4	9.9%	5.8%
NC(=O)Cc1ccc(C(=O)c2ccc(F)cc2)s1	25.4*	19.8	-1.5%	/
CC(=O)c1cccc(NC(=O)C(C)OC(=O)CCC2CCCCC2)c1 (stereo not given)	/	/	-3.0%	/
O=[N+]([O-])c1cccc(N/N=C/c2ccc(N3CCOCC3)cc2)c1	49.8*	80.4*	-12.6%	-81.6%
CCN(C[C@H]1N[C@@](CC)(C(=O)OC)[C@H]2C(=O)N(C)C(=O)[C@@H]12)C(=O)Nc1ccccc1	/	/	-0.5%	/
COc1ccccc1C1/C(=C(\O)c2ccc3c(c2)OCCO3)C(=O)C(=O)N1CCCn1ccnc1 (stereo not given)	31.7*	72.5*	-3.0%	-10.7%
c1ccc(Nc2ccc(Nc3ccccc3)cc2)cc1	/	/	-6.3%	/
Cn1c(NC(=O)c2cc(-c3ccc4c(c3)OCO4)nc3ccccc23)cc(=O)n(C)c1=O	43.2*	31.3	-3.3%	-16.2%
Cc1occc1C(=O)N=Nc1c(O)n(C)c2ccccc12	35.8*	58.2*	-21.3%	2.6%
CCC(C)NC(=O)C1CCN(S(=O)(=O)N2CCC3(CC2)OCCO3)CC1 (stereo not given)	-1.6	-4.6	-1.4%	/
O=C(Nc1ccc(F)c(Cl)c1)c1ccc2c(c1)OCO2	50.8*	105.3*	-4.2%	-26.4%
COc1ccc(-n2nc3c(c2NC(=O)CCCl)CSC3)cc1	-1.6	4.9	0.3%	-2.7%
Cc1ccc(NC(=O)CNc2ccc(OC(C)C)cc2)cc1	16.3*	9.9	12.1%	-75.2%
CC(=O)N1c2ccc(S(=O)(=O)N3CCCCC3)cc2CC1C(=O)Nc1ccc(F)cc1C (stereo not given)	1.0	-4.7	0.2%	8.9%
CN1CCN(C(=O)c2cc(COc3ccccc3)on2)[C@@H](c2ccccc2)C1	54.8*	117.5*	8.0%	8.7%
COc1cccc(-c2ccc3c(N)c(C(=O)NC4CC4)sc3n2)c1	36.5*	103.5*	-1.4%	-11.3%
CCN(CC)C(=O)c1ccc2c3c(cccc13)C(=O)N(CCc1ccc(OC)c(OC)c1)C2=O	-4.3	-13.1	-2.9%	-3.0%
COc1ccc(O)c(/C=N/Nc2nc3ccccc3[nH]2)c1	49.0*	81.7*	-0.2%	11.7%
CS(=O)(=O)N1CCN(c2ccc(NC(=O)c3cc4ccccc4o3)cc2)CC1	18.8*	21.2	0.8%	8.4%
CCN(C(=O)COc1ncnc2ccccc12)C1CCCCC1	/	/	7.4%	/
COc1cc(/C=N/Nc2nc3ccccc3[nH]c2=O)ccc1O	19.5	16.8*	-4.0%	/
COc1ccccc1NC(=O)CSc1nnc(-c2ccoc2C)o1	/	/	0.9%	/
CC1(C)CC(=O)c2ccc(OCc3ccc([N+](=O)[O-])cc3)cc2O1	40.4*	84.5*	-0.1%	-2.0%
COc1ccc(Br)c(-c2nnc(CS(=O)(=O)c3ccccc3)o2)c1	36.0*	88.7*	-1.6%	6.4%
SMILES	Cycloheximide cs	Shiga inhibitor	SARS PLP yeast	NS1 inh
CN(C)S(=O)(=O)c1ccc(C(=O)OCCc2ccccc2)cc1	39.3*	32.8	0.3%	4.4%
O=C(NCCN1CCN(c2ccccc2)CC1)Nc1ccccc1Br	-2.1	9.7	-0.4%	1.5%
N#CCCN(C(=O)CN1CCN(S(=O)(=O)c2ccc(Cl)s2)CC1)c1ccc(F)cc1	/	/	2.5%	/
COc1ccc(N2CCN(C(=O)CSc3ccccc3N)CC2)cc1	12.4*	-2.6	0.0%	11.0%
O=C(NC1CCCCC1)C(=S)NCc1ccccc1	20.9*	82.7*	0.2%	-9.5%
Cc1ccc(/C=C(\C#N)C(=O)N2CCCC2)c(C)c1	36.8*	124.6*	-6.7%	-4.7%
Cc1nc(N/N=C/c2cccc(F)c2)cc(N2CCOCC2)n1	2.0	-2.6	1.7%	-37.4%
C(=C\c1nc(-c2cccnc2)no1)/c1ccccc1	7.9	12.7	0.8%	2.4%
O=[N+]([O-])c1ccc(O)c(/C=N/Nc2ncnc3c2cnn3-c2ccccc2)c1	-1.5	-1.9	-2.3%	2.2%
COc1cccc2cc(C(=O)NCCc3ccccc3)c(=O)oc12	17.0*	-4.0	-2.4%	-5.0%
Cc1onc(NC(=O)NC(=O)c2ccccc2F)c1Br	21.4*	37.2	-7.4%	-6.7%
